Reference: the supplement of paper PMC13380429

Test system: Vero E6 infected with SARS-CoV-2
Assay: inhibition of SARS-CoV-2 cytopathic effect; higher = more antiviral protection, active = above 15
Conditions: 48 h

Measured: inhibition of SARS-CoV-2 cytopathic effect

Cc1c(OCC(F)(F)F)ccnc1C[S+]([O-])c1nc2ccccc2[nH]1 (stereo not given) [lansoprazole]
inactive: 1 nM 3.22% | 8.33 nM 0.73% | 100 nM -0.31% | 833.33 nM -1.96% | 10000 nM -1.14%

CC1(COc2ccc3c(c2)ncn3-c2ccc3cccc(N4CCC(N)CC4)c3n2)COC1 [crenolanib]
inactive: 1 nM -0.58% | 8.33 nM 1.15% | 100 nM 2.74% | 833.33 nM 2.21% | 10000 nM 0.74%

Cn1c(=O)n(-c2ccc(C(C)(C)C#N)cc2)c2c3cc(-c4cnc5ccccc5c4)ccc3ncc21
inactive: 1 nM 1.43% | 8.33 nM -0.22% | 100 nM 0.93% | 833.33 nM -5.08% | 10000 nM -5.4%

COc1cc2c3cc1Oc1cc(ccc1O)C[C@@H]1c4c(cc(OC)c(O)c4Oc4ccc(cc4)C[C@@H]3N(C)CC2)CC[N+]1(C)C [tubocurarine]
inactive: 1 nM -3.23% | 8.33 nM -3.95% | 100 nM -2.68% | 833.33 nM 0.38% | 10000 nM 1.45%

CC(C)(O)C(Cl)(Cl)Cl [chlorobutanol]
inactive: 1 nM 0.34% | 8.33 nM 1.76% | 100 nM 0.44% | 833.33 nM 1.86% | 10000 nM -2.07%

COc1ccc(Oc2c(Cl)cnn(C3c4ccccc4-c4ccccc43)c2=O)cc1
inactive: 1 nM -3.45% | 8.33 nM -3.66% | 100 nM 0.55% | 833.33 nM -0.63% | 10000 nM -0.88%

Cc1ccccc1NC(=O)Nc1ccc(CC(=O)N(C)[C@@H](CC(C)C)C(=O)NCC[C@H](NC(=O)[C@@H]2CCCN2S(=O)(=O)c2cc(Cl)cc(Cl)c2)C(=O)O)cc1
inactive: 1 nM -1.88% | 8.33 nM 0.66% | 100 nM -0.65% | 833.33 nM 0.17% | 10000 nM -3.63%

CCOC(=O)CCNc1cc(N2CCc3ccccc3CC2)nc(-c2ccccn2)n1
inactive: 1 nM -5.53% | 8.33 nM 0.27% | 100 nM 1.52% | 833.33 nM 1.83% | 10000 nM -0.53%

O=C(CN1C(=O)C2(CCCC2)NC[C@H]1c1cc(F)cc(F)c1)Nc1ccc2c(c1)C[C@@]1(C2)C(=O)Nc2ncccc21
inactive: 1 nM -6.85% | 8.33 nM -7.92% | 100 nM -8.42% | 833.33 nM -6.83% | 10000 nM -2.55%

N#C/C(=C1/SC[C@@H](c2ccc(Cl)cc2Cl)S1)n1ccnc1 [luliconazole]
inactive: 1 nM 1% | 8.33 nM 1.92% | 100 nM 2.17% | 833.33 nM 1.1% | 10000 nM 3.29%

Cc1nccc2[nH]c(=O)ccc12 [medorinone]
inactive: 1 nM -1.14% | 8.33 nM -4.65% | 100 nM 1.27% | 833.33 nM -0.3% | 10000 nM -3.87%

COc1ccccc1N1CCN(CCCCN2C(=O)c3ccccc3C2=O)CC1
inactive: 1 nM -0.49% | 8.33 nM -1.04% | 100 nM 2.68% | 833.33 nM 1.7% | 10000 nM 4.74%

CC1(COc2ccc(CC3SC(=O)NC3=O)cc2)CCCCC1 (stereo not given) [ciglitazone]
inactive: 1 nM -1.15% | 8.33 nM -3.35% | 100 nM -1.82% | 833.33 nM 3.16% | 10000 nM 4.02%

O=Nc1c(O)[nH]c2c(Cl)c(Cl)ccc12
inactive: 1 nM -0.18% | 8.33 nM -0.08% | 100 nM -2.11% | 833.33 nM -0.54% | 10000 nM -3.64%

C[N+]1(C)CCC(=C(c2ccccc2)c2ccccc2)CC1 [diphemanil]
inactive: 1 nM -0.26% | 8.33 nM -0.4% | 100 nM -0.53% | 833.33 nM 2.17% | 10000 nM 2.09%

CC[C@H]1OC(=O)C[C@@H](O)[C@H](C)[C@@H](O[C@@H]2O[C@H](C)C[C@H](N(C)C)[C@H]2O)[C@@H](CC=O)C[C@@H](C)C(=O)/C=C/[C@]2(C)O[C@H]2[C@@H]1C [rosamicin]
inactive: 1 nM 1.84% | 8.33 nM 0.4% | 100 nM -1.22% | 833.33 nM 2.62% | 10000 nM 9.6%

CC(=O)N(O)C/C=C/c1cccc(Oc2ccccc2)c1
inactive: 1 nM 2.1% | 8.33 nM 2.16% | 100 nM 1.66% | 833.33 nM -0.73% | 10000 nM -2.02%

CC(C)(C)c1nc(-c2cccc(NS(=O)(=O)c3c(F)cccc3F)c2F)c(-c2ccnc(N)n2)s1 [dabrafenib]
inactive: 1 nM -0.66% | 8.33 nM -0.54% | 100 nM 0.25% | 833.33 nM -1.77% | 10000 nM 13.1%
